Measurements reported in ChEMBL document CHEMBL1961873, “Compounds: GSK PKIS; Assays: Nanosyn kinase panel” (2012).

How the values were obtained:
[1] = target: Mitogen-activated protein kinase kinase kinase kinase 4 (Homo sapiens) (UniProt O95819); settings: at 1 µM;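 further: reported figure is an averaged inhibition value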
[2] = target: Dual specificity mitogen-activated protein kinase kinase 1 (Homo sapiens) (UniProt Q02750); settings: at 0.1 µM
[3] = target: Dual specificity mitogen-activated protein kinase kinase 1 (Homo sapiens) (UniProt Q02750); settings: at 1 µM
[4] = target: Misshapen-like kinase 1 (Homo sapiens) (UniProt Q8N4C8); settings: at 0.1 µM
[5] = target: Misshapen-like kinase 1 (Homo sapiens) (UniProt Q8N4C8); settings: at 1 µM
[6] = target: T1, Serine/threonine-protein kinase 4 (Homo sapiens) (UniProt Q13043); settings: at 0.1 µM
T1 sequence (whole entry): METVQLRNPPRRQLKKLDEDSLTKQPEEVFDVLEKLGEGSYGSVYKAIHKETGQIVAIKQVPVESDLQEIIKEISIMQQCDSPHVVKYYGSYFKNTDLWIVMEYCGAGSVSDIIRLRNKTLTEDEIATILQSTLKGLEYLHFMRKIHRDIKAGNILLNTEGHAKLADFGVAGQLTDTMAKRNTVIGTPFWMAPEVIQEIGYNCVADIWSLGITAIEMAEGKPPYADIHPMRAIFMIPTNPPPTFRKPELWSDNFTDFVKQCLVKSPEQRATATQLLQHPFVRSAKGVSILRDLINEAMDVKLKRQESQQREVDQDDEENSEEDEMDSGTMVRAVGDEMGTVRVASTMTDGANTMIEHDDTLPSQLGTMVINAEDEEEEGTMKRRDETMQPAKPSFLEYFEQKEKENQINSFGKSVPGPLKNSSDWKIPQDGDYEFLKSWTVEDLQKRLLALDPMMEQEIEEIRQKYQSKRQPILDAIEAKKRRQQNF

[7] = target: T1, Serine/threonine-protein kinase 4 (Homo sapiens); settings: at 1 µM
[8] = target: T2, Serine/threonine-protein kinase 3 (Homo sapiens) (UniProt Q13188); settings: at 0.1 µM
T2 sequence (whole entry): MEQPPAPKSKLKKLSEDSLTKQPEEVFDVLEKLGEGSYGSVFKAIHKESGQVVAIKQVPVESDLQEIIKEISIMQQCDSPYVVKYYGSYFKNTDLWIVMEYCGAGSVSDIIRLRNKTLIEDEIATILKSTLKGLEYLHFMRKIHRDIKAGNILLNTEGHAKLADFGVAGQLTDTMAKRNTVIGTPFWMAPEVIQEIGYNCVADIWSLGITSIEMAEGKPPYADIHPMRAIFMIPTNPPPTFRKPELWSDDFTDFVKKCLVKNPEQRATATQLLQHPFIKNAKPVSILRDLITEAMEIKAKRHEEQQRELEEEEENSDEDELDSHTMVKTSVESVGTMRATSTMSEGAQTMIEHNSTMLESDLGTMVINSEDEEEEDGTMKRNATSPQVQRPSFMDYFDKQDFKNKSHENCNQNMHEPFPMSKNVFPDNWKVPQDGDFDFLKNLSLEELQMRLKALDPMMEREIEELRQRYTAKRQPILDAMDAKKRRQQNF

[9] = target: T2, Serine/threonine-protein kinase 3 (Homo sapiens); settings: at 1 µM
[10] = target: Serine/threonine-protein kinase 26 (Homo sapiens) (UniProt Q9P289); settings: at 0.1 µM
[11] = target: Serine/threonine-protein kinase 26 (Homo sapiens) (UniProt Q9P289); settings: at 1 µM
[12] = target: Serine/threonine-protein kinase PAK 1 (Homo sapiens) (UniProt Q13153); settings: at 0.1 µM
Serine/threonine-protein kinase PAK 1 (Homo sapiens), sequence (Q13153 whole entry): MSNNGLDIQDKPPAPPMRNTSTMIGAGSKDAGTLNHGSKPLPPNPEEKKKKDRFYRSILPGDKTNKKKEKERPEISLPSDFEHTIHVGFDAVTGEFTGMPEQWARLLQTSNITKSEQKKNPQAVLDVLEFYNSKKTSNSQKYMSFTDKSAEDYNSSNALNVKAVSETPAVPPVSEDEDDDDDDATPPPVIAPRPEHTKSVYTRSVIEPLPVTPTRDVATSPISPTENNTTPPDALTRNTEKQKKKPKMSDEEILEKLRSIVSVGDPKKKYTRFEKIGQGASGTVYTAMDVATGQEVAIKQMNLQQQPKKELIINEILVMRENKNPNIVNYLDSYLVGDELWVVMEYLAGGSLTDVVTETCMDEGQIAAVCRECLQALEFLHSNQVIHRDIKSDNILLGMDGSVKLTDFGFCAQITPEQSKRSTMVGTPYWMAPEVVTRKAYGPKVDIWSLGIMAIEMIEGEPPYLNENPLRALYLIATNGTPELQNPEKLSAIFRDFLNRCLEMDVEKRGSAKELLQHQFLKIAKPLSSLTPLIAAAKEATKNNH

[13] = target: Serine/threonine-protein kinase PAK 1 (Homo sapiens) (UniProt Q13153); settings: at 1 µM
[14] = target: Serine/threonine-protein kinase PAK 2 (Homo sapiens) (UniProt Q13177); settings: at 0.1 µM
Serine/threonine-protein kinase PAK 2 (Homo sapiens), sequence (Q13177 whole entry): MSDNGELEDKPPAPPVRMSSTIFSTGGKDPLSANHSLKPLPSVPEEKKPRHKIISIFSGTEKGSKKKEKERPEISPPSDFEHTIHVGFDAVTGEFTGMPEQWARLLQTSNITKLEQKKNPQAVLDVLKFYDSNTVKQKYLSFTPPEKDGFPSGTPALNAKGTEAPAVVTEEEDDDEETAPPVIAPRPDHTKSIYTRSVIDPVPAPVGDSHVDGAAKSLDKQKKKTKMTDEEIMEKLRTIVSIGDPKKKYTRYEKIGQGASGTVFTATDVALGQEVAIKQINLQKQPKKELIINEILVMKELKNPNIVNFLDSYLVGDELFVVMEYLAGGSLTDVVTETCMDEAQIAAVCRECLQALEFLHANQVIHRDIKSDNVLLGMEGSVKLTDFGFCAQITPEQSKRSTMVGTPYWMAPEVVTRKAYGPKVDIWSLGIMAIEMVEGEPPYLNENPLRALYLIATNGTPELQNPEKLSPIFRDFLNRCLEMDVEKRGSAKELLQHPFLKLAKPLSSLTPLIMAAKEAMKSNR

[15] = target: Serine/threonine-protein kinase PAK 2 (Homo sapiens) (UniProt Q13177); settings: at 1 µM
[16] = target: Serine/threonine-protein kinase PAK 3 (Homo sapiens) (UniProt O75914); settings: at 0.1 µM
Serine/threonine-protein kinase PAK 3 (Homo sapiens), sequence (O75914 whole entry, looked up): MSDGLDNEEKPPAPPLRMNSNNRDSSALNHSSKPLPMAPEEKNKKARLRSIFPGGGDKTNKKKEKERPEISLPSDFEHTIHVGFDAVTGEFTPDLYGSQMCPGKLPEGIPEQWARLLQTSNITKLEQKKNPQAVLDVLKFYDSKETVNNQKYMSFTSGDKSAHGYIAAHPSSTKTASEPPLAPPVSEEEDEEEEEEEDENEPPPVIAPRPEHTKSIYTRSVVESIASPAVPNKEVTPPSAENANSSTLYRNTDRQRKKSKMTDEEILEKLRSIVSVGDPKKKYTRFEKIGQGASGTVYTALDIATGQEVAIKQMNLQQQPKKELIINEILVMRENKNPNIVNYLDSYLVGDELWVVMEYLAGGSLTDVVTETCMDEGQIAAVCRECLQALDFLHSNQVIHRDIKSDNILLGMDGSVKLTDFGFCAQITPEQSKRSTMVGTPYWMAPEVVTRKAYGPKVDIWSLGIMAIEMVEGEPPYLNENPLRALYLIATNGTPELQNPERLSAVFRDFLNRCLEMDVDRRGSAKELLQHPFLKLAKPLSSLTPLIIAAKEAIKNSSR

[17] = target: Serine/threonine-protein kinase PAK 3 (Homo sapiens) (UniProt O75914); settings: at 1 µM
[18] = target: Serine/threonine-protein kinase PAK 5 (Homo sapiens) (UniProt Q9P286); settings: at 0.1 µM
Serine/threonine-protein kinase PAK 5 (Homo sapiens), sequence (Q9P286 whole entry, looked up): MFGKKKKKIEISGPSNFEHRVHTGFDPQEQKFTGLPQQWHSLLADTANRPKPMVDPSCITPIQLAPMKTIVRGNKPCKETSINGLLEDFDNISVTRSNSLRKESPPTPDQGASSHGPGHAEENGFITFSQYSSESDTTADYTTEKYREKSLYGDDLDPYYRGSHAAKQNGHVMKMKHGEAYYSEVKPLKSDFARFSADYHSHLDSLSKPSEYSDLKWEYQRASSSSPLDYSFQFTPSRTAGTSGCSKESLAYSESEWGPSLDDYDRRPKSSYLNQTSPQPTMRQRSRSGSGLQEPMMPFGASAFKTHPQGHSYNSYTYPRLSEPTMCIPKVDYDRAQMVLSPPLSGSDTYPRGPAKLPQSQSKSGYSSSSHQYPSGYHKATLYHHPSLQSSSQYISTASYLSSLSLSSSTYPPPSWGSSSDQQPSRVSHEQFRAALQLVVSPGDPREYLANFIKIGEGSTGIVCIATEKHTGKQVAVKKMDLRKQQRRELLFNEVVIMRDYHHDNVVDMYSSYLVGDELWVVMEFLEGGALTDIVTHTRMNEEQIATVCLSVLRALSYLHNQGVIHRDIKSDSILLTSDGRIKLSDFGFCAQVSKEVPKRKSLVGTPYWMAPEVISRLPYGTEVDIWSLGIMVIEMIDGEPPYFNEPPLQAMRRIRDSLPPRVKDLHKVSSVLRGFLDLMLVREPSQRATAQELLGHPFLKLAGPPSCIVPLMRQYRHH

[19] = target: Serine/threonine-protein kinase PAK 5 (Homo sapiens) (UniProt Q9P286); settings: at 1 µM
[20] = target: Serine/threonine-protein kinase PAK 6 (Homo sapiens) (UniProt Q9NQU5); settings: at 0.1 µM;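 further: mean PAK6 inhibition reported from the GSK PKIS screen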
Serine/threonine-protein kinase PAK 6 (Homo sapiens), sequence (Q9NQU5 whole entry, looked up): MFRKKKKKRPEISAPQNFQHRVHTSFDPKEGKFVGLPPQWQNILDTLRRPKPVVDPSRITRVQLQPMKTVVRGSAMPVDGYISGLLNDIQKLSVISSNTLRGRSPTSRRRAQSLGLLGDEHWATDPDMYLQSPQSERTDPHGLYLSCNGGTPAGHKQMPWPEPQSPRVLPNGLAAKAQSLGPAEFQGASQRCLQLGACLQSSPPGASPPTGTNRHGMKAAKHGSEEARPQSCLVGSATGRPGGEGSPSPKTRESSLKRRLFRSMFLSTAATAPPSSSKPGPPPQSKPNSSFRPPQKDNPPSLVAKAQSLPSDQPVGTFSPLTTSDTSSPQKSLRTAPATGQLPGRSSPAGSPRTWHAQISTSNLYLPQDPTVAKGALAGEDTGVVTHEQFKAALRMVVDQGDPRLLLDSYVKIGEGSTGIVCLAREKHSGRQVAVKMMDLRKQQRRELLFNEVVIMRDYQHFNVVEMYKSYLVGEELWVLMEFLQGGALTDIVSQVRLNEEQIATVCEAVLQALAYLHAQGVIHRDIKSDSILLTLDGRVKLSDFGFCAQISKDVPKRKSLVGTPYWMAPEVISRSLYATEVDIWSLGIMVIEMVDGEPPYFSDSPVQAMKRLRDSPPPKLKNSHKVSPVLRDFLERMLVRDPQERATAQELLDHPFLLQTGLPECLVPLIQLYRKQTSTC

Mitogen-activated protein kinase kinase kinase kinase 4 (Homo sapiens), sequence (O95819 2-1239 limits assumed): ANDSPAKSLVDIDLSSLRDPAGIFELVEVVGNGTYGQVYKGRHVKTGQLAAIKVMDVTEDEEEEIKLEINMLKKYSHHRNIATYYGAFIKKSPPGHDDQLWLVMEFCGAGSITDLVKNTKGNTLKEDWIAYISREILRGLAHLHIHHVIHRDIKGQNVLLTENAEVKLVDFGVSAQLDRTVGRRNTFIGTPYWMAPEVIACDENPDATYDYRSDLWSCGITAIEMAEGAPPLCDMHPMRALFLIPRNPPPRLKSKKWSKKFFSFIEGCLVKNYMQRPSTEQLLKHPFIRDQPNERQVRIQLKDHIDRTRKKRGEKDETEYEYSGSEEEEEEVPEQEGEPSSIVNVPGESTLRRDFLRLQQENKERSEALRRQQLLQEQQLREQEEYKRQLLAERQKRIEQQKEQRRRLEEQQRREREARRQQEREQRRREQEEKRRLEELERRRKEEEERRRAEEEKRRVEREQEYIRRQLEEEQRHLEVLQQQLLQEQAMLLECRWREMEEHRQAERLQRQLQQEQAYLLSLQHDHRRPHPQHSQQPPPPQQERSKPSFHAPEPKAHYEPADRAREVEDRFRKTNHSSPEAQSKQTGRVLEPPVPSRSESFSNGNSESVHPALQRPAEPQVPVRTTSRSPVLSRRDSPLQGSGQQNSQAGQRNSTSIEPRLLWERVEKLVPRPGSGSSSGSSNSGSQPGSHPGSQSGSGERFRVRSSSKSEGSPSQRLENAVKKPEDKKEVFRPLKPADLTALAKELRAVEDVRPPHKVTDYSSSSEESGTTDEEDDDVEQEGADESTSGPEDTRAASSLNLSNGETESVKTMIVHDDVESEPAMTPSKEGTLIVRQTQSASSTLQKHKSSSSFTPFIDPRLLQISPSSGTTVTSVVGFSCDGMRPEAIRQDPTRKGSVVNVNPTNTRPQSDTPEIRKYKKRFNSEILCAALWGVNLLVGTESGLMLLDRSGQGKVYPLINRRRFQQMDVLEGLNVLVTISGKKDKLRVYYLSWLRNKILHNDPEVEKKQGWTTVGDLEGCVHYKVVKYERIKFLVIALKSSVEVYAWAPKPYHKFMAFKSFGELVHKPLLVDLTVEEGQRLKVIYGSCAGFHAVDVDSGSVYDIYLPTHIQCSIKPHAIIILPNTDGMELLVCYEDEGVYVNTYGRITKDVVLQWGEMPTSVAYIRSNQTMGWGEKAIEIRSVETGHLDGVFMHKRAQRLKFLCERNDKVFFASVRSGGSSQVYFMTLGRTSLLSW
Dual specificity mitogen-activated protein kinase kinase 1 (Homo sapiens), sequence (Q02750 whole entry): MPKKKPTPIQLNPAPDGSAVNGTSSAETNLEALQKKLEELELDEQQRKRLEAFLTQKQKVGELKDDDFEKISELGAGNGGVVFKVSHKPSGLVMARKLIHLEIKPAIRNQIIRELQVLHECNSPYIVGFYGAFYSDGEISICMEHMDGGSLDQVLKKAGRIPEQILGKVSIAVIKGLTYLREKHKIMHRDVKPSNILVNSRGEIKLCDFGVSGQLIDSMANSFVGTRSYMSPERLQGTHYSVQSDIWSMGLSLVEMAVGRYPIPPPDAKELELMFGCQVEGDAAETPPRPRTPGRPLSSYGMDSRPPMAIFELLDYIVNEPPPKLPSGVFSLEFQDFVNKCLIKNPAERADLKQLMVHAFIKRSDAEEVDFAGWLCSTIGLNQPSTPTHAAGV

| SMILES | inhibition [1] | inhibition [2] | inhibition [3] | inhibition [4] | inhibition [5] | inhibition [6] | inhibition [7] | inhibition [8] | inhibition [9] | inhibition [10] | inhibition [11] | inhibition [12] | inhibition [13] | inhibition [14] | inhibition [15] | inhibition [16] | inhibition [17] | inhibition [18] | inhibition [19] | inhibition [20] |
| --- | --- | --- | --- | --- | --- | --- | --- | --- | --- | --- | --- | --- | --- | --- | --- | --- | --- | --- | --- | --- |
| COc1ccc(-c2nn3ncccc3c2-c2ccnc(Nc3cccc(C(F)(F)F)c3)n2)cc1 | 4.62% | 1.9% | 2.55% | 5.18% | 5.08% | 1.69% | 2.89% | 4.76% | 5.12% | -0.3% | -0.52% | 6.36% | 5.19% | 0.91% | -0.8% | 3.37% | 3.1% | 1.8% | 1.57% | -2.15% |
| C[C@@H](Oc1cc(-n2cnc3ccc(OCC4CCN(C)CC4)cc32)sc1C(N)=O)c1ccccc1C(F)(F)F | 1.19% | -0.27% | 0.01% | 0.08% | 0.43% | 29.1% | 74.7% | 11.4% | 56.7% | – | – | -2.64% | 0.44% | -1.54% | -2.14% | -1.81% | 0.3% | -2.43% | -1.92% | 1.47% |
| Cc1ccc2c(c1)/C(=N/Nc1ccc(S(N)(=O)=O)cc1)C(=O)N2 | 72.3% | 0.13% | 1.05% | 16.2% | 61.8% | 16.4% | 65.9% | 11% | 55% | 0.66% | 17.1% | -1.7% | 5.13% | 0.16% | -0.31% | 0.21% | -1.09% | -8.51% | – | -4.78% |
| O=C1Nc2ccc(-c3cccnc3)cc2C1=Cc1cc(Br)c(O)c(Br)c1 | 91.6% | 4.59% | 5.62% | 45% | 81.6% | 9.98% | 39.6% | 10.3% | 37.3% | 9.93% | 36% | 6.15% | 6.31% | 2.5% | 2.17% | 4.09% | 4.77% | 0.53% | -0.35% | -0.06% |
| NS(=O)(=O)c1ccc(NC=C2C(=O)Nc3ccc4ncsc4c32)cc1 | 79% | 17.5% | 68.3% | 62.9% | 78.9% | 74.5% | 80.4% | 73.1% | 78.2% | 62.1% | 78.9% | 7.91% | 8.35% | 2.5% | 4.68% | 5.33% | 6.6% | – | 5.11% | 0.36% |
| Cc1ccc2c(-c3ccnc(Nc4ccc5c(c4)OCCO5)n3)c(-c3ccc(C(F)(F)F)cc3)nn2n1 | -0.58% | 1.89% | 1.58% | 0.81% | -1.31% | 0.92% | 3.55% | 0.03% | 2.76% | 1.07% | 0.53% | 0.57% | 2.13% | 0.68% | -0.11% | 2% | 0.74% | -9.67% | -4.92% | 7.58% |
| Cc1cc(O)cc(C)c1/C=C/c1cncc(C(=O)N(C)C)c1 | 12.6% | 2.74% | 2.6% | 6.61% | 11.7% | 3.39% | 3.11% | 3.57% | 2.26% | 0.08% | 1.13% | 2.77% | 6.81% | 1.73% | 0.38% | -0.76% | 2.83% | 3.14% | 6.26% | 7.18% |
| Nc1nccc(-c2c(-c3ccc(F)cc3)ncn2CCCN2CCOCC2)n1 | 8.06% | 5.23% | 4.45% | 5.84% | 7.98% | 3.71% | 5.25% | 4.5% | 5.71% | -0.66% | 11.2% | 9.14% | 6.55% | 1.64% | 1.75% | 5.89% | 4.41% | – | 3.01% | -1.31% |
| COc1cc(Nc2nccc(-c3cnn4ncccc34)n2)cc(OC)c1 | 78.9% | 3.92% | 26.4% | 20.6% | 71.9% | 5.52% | 35.6% | 5.54% | 29.6% | 0.99% | 4.52% | -0.14% | 2.57% | -0.1% | 2.59% | 0.77% | 3.43% | -6.63% | 9.42% | -2.46% |
| CC(C)c1ccc2c(c1)NC(=O)/C2=N/Nc1ccc(S(N)(=O)=O)cc1 | 62.3% | 0.83% | 1.72% | 10.1% | 48.9% | 1.52% | 11.2% | 1.12% | 9.13% | -0.9% | 0.01% | -1.3% | 3.93% | -1.91% | -1.73% | -1.11% | 0.37% | -6.19% | -0.94% | -8.22% |
| CC(C)c1ccc(Nc2nccc(-c3cnn4ncccc34)n2)cc1 | 18.7% | 2.79% | 9.57% | 3.97% | 14.6% | 4.71% | 20.1% | 5.07% | 18.6% | 0.23% | 2.8% | 2.05% | 3.55% | 1.06% | 0.9% | 1.95% | 2.33% | -3.7% | 2.48% | -6.25% |
| CCCN1CCCC(c2ccc(Nc3nc(Nc4cc(F)ccc4C(N)=O)c4cc[nH]c4n3)c(OC)c2)C1 (stereo not given) | 80.8% | 9.59% | 33.4% | 28.3% | 71.7% | 10.2% | 41% | 6.09% | 10.6% | -1.66% | -1.5% | 7.38% | 9.12% | 2.49% | 3.33% | 4.64% | 5.56% | 1.21% | 6.67% | 2% |
| Nc1nccc(C#Cc2cncnc2Nc2ccc(OCc3cccc(F)c3)c(Cl)c2)n1 | 5.46% | 2.67% | 4.4% | 6.95% | 6.41% | 6.4% | 10.4% | 6.63% | 7.32% | -1.78% | -8.32% | 6.18% | 3.97% | 1.6% | 2.31% | 0.29% | 3.37% | 3.29% | -3.56% | 5.51% |
